Values joined by “and” are separate entries in the source; they are usually repeats but may differ in a detail not shown here. Equal values may be shown once. Among all 410,000 compounds or so, about 18,000 (4.4%) were called active. Inconclusive results (about 7%) are left out. This excerpt belongs to a sample that is enriched for actives. A number with no mark means an inactive call. Rule as the data show it: active = activity change below about -60%; inconclusive = no clear call, values can overlap the other calls; inactive = above about -39%.
% is scaled to controls: 0 for no effect and ±100 for the full control effect.

This assay in a line: qHTS Assay for inhibitors of the human cytomegalovirus (HCMV). Conditions: HFF cells, HCMV-luciferase reporter, 72 h; at 57.5 µM; stronger effect = lower value. The text has this: NCGC Assay Overview: Infection with human cytomegalovirus (HCMV) continues to pose significant threats for pregnant women and immunocompromised hosts. HCMV causes serious morbidity and mortality in transplant recipients, and congenital HCMV is the leading infectious cause of mental retardation and deafness in children. In the 1990s, the annual costs associated with the disease burden of congenital CMV were estimated at around $2 billion. A HCMV vaccine is not available yet and HCMV therapies result in intolerable side effects and emergence of drug resistant viruses. […] Towards this goal we have developed and characterized a luciferase HCMV reporter that was initially used in 96 well plates and then optimized to 1536-well plates for utilization in screening of the MLSMR collection, the NGCG diversity collection and the NCGC Pharmaceutical Collection of approved and investigational drugs.
NCGC Assay Protocol Summary:
This is a cell-based assay for HCMV inhibition in HFFs cells. The screening used 2 compound doses and the HCMV-luciferase at MOI of 1 PFU/cell. Cells were treated and infected with HCMV. At 72 h post infection cell lysates were collected and luciferase activity was determined using the Glomax-Multi + Detection System (Promega, Madison, WI). Data were normalized to the controls for basal activity (buffer only) and known HCMV inhibitors Salinmoycin.
1536-well assay protocol for the assay:
(1) Add 3 ul CMV/HFF cell culture. 1000 cells/well in DMEM nirmal media.
(2) Incubate 16 hr at 37C.
(3) Add 23 nl control compound, 10uM of Salinomycin.
(4) Add 23 nl compounds in DMSO solution.
(5) Add 3 ul CMV suspension. Final 1 puf/ul, Virus stock 2000pfu/ul
(6) Incubate 72 hrs at 37C.
(7) Add 4 ul OneGlo Luc Reagent.
(8) Incubate 5 min at room temperature.
Take `Cc1nc(CNS(=O)(=O)c2cc([N+](=O)[O-])ccc2C)cs1`: the activity change, negative = inhibition is 17.1%.

On to `Cc1[nH]c(C)c(S(=O)(=O)N2CCN(c3cccc(C(F)(F)F)c3)CC2)c1C(=O)N1CCCC1`, for which the activity change, negative = inhibition is -9.51%.

As to `COc1ccc(C2CC(=O)Nc3c2c(=O)nc2c(C)cccn32)cc1OC` (configuration not stated), the activity change, negative = inhibition is 3.37%.

On to `CC[n+]1cc(C)ccc1/C=C/c1ccc(N(C)C)cc1`, for which the activity change, negative = inhibition is -99.4% (active).

Regarding `Cc1cc(=O)n2[nH]c(-c3sccc3-n3c(C)ccc3C)cc2n1`, the activity change, negative = inhibition was -64.1% (active).

Take `CC1(C(=O)NS(=O)(=O)c2ccccc2)CCN1C(=O)C/C=C/c1ccccc1` (configuration not stated): the activity change, negative = inhibition is 19.5%.

As for `O=C(NNS(=O)(=O)c1ccccc1)c1cnn(-c2ccc(Cl)cc2)c1C(F)(F)F`, the activity change, negative = inhibition is 2.04%.

With `CC(=O)Nc1ccc(S(=O)(=O)NCC2CCC(C(=O)NCCc3ccccc3)CC2)cc1` (configuration not stated), the activity change, negative = inhibition was 0% and -12.6%.

With `O=[N+]([O-])c1ccccc1S(=O)(=O)Nc1cccc2cccnc12`, the activity change, negative = inhibition is -100% (active).

With `O=C(CSc1ccccc1F)NC1CCS(=O)(=O)C1` (configuration not stated), the activity change, negative = inhibition was -105% (active).

Turning to `COc1ccc(SSc2ccc(OC)cc2C(=O)O)c(C(=O)O)c1`, the activity change, negative = inhibition is 4.79%.

On to `COc1ccc(CCNC(=O)CCCCn2c(=O)c3ccccc3n(Cc3ccccc3C)c2=O)cc1OC`, for which the activity change, negative = inhibition is -31.9%.

Take `Cc1cc2nn(-c3ccc(Cl)cc3)nc2cc1NC(=O)C(C)C`: the activity change, negative = inhibition is -64.3% (active).

Consider `CCCC(=O)Nc1nnc(CC(=O)OCC)s1`, for which the activity change, negative = inhibition is 69.6%.

For the compound `O=C(NCc1ccccc1Cl)c1cccn1-c1nnc(N2CCCCC2)s1`, the activity change, negative = inhibition is 0%.

As to `Cc1ccc(CCNC(=O)CN2C(=O)CSc3ccc(S(=O)(=O)N4CCOCC4)cc32)cc1`, the activity change, negative = inhibition is -26.9%.

In the case of `O=C(Cn1nc(Cc2cccnc2)c2ccccc2c1=O)NCC1CCCO1` (configuration not stated), the activity change, negative = inhibition is -1.61%.

With `Cc1cccc(Cc2c(C)nc3nc(SCc4ccccc4Cl)nn3c2C)c1`, the activity change, negative = inhibition is 4.98%.

On to `O=C(CSc1ccc(-c2ccc(F)cc2)nn1)Nc1ccc2c(c1)OCCO2`, for which the activity change, negative = inhibition is 16.6%.

For `S=c1c2[nH]cnc2ncn1CCSc1ncnc2nc[nH]c12`, the activity change, negative = inhibition was -16%.

`CCn1cc(C(=O)OCC(=O)Nc2cccc(C)c2)c(=O)c2ccc(C)nc21`: the activity change, negative = inhibition was 37.7%.

`O=C(NNC(=O)c1ccccc1[N+](=O)[O-])Nc1ccccc1C(F)(F)F`: the activity change, negative = inhibition is -0.175%.

Regarding `Cn1nnnc1SCCNCc1ccc(Cl)c(Cl)c1`, the activity change, negative = inhibition was 6.59%.

In the case of `COc1ccc(S(=O)(=O)Nc2cccnc2)c(Cl)c1Cl`, the activity change, negative = inhibition was -8.35%.

As for `CCOC(=O)C1CCN(Cc2nnc(-c3cccc(Br)c3)o2)CC1`, the activity change, negative = inhibition was -20.4%.

On to `Cc1n[nH]c(=O)c2c(NC(=O)CSc3ccccc3F)oc(C)c12`, for which the activity change, negative = inhibition was -30.8%.

For the compound `O=C(NCCc1ccccc1)c1ccc2c(c1)N(Cc1ccc(F)cc1)C(=O)c1ccccc1S2(=O)=O`, the activity change, negative = inhibition was 10.3%.

For `CCNC(=O)C1CCCN(C(=O)c2cc(F)ccc2C)CC1` (configuration not stated), the activity change, negative = inhibition was -4.35%.

For `C=CCNC(=O)COc1coc(CN2CCN(Cc3ccccc3)CC2)cc1=O`, the activity change, negative = inhibition was -9%.

In the case of `Cc1ccc(-c2noc(-c3nnn(-c4cccc(C(F)(F)F)c4)c3N)n2)cc1`, the activity change, negative = inhibition is 15.9%.

As for `CN(Cc1ccccc1)C(=O)c1cc2c(=O)n(C)c3ccccc3c2s1`, the activity change, negative = inhibition was 2.36%.

As to `N#Cc1nc(COc2ccc(-c3ccccc3)cc2)oc1NCc1cccnc1`, the activity change, negative = inhibition was -63.4% (active).

Take `CC1CCN(c2ccc3c(c2)S(=O)(=O)c2cc(C(=O)O)ccc2C3=O)CC1`: the activity change, negative = inhibition is 22.6%.

For the compound `O=C(NCCc1ccccc1)/C(=C\c1ccc([N+](=O)[O-])cc1)NC(=O)c1ccccc1`, the activity change, negative = inhibition is -102% (active).

As for `Cc1ccc(CCNC(=O)Cn2c(-c3cccs3)cc3cc(F)ccc32)cc1`, the activity change, negative = inhibition is -16.7%.

With `COc1ccc(N2CCN(C(=O)C3CCCN(C(=O)c4cc5sccc5n4C)C3)CC2)cc1` (configuration not stated), the activity change, negative = inhibition is -14.9%.

Take `COc1cccc(CNC(=O)CCc2nc(-c3ccc(C)cc3)no2)c1`: the activity change, negative = inhibition was 9.74%.

With `C/C(=N\NC(=O)c1cc2c(s1)CCC(C)C2)c1cccnc1` (configuration not stated), the activity change, negative = inhibition is -78.9% (active).

With `COc1cc2c(cc1OC)C(=O)NCC(C)(C)O2`, the activity change, negative = inhibition is -102% (active).

As to `COc1ccc(S(=O)(=O)NCc2cccn2Cc2cccc(C)c2)cc1`, the activity change, negative = inhibition is -4.02%.

For the compound `COC(=O)c1ccc(OC)c(Cn2c(=O)n(Cc3ccccc3)c(=O)c3c2c2cc(OC)ccc2n3C)c1`, the activity change, negative = inhibition was 7.51%.

`CC1Cc2cc(S(=O)(=O)CCC(=O)NCc3ccc(Cl)cc3)ccc2N1C(=O)C1CC1` (configuration not stated): the activity change, negative = inhibition is 4.59%.
